Measurements published in PubChem BioAssay AID489018 (Southern Research Specialized Biocontainment Screening …, 2010).
The whole screen tested about 2,300 compounds, of which about 350 (15%) were called active. No rule for the calls is given here. Not all results are given here. Entries with a potency or affinity are not part of this list.

Assay: HepG2 cell cytotoxicity, dose response, cytotoxicity control for non-replicating M. tuberculosis project (AID 489018);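 also: HepG2 human liver cells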
Conditions: series mostly up to 20 µM

Row | Compound | outcome
1 | Brc1c(-c2ccc3c(c2)OCO3)nc2ncccn12 | inactive
2 | O=C(Nc1ccc(N2CCN(C(=O)c3ccco3)CC2)c(Cl)c1)c1cccs1 | inactive
3 | COC(=O)c1ccccc1Sc1ncnc2onc(C)c12 | inactive
4 | Cc1c(Cl)cccc1-c1ccc(CNCc2ccccn2)o1 | inactive
5 | N#Cc1nc(-c2ccc(OCc3ccccc3)cc2)oc1NCCCn1ccnc1 | inactive
6 | CCOC(=O)C(C)Oc1cc(Cl)c(C=O)cc1OC (configuration not stated) | inactive
7 | N/N=C(/Cc1nc2ccccc2[nH]1)c1ccc([N+](=O)[O-])cc1 | inactive
8 | O=C(Nc1cc(C(F)(F)F)ccc1-n1cncn1)c1ccc([N+](=O)[O-])o1 | inactive
9 | COc1ccccc1-c1nnc(Sc2nc([N+](=O)[O-])nn2C)o1 | inactive
10 | Cc1cc(C)c(C(=O)COC(=O)c2ccc([N+](=O)[O-])o2)cc1C | inactive
11 | COc1ccc2cc(C(=O)C3CCCN(Cc4cccc(C)n4)C3)ccc2c1 (configuration not stated) | inactive
12 | CCCCOc1ccc(NC(=O)CN2CCN(Cc3ccccc3)CC2)cc1 | inactive
13 | CC(C)(C)c1ccccc1OCCOCCN1CCCCCC1 | inactive
14 | CS/C(Nc1cc(Cl)ccc1Cl)=C(/C#N)C(=O)c1ccco1 | inactive
15 | Cc1[nH]c2ccccc2c1C(=O)COC(=O)c1ccc([N+](=O)[O-])s1 | inactive
16 | c1ccc(-c2n[nH]c(-c3ccccn3)n2)nc1 | inactive

Row | Compound | outcome
17 | c1ccc(Nc2nc(-c3ccccn3)cs2)cc1 | inactive
18 | COC(=O)C(C)Oc1ccc2cc(-c3ccccc3)c(=O)oc2c1 (configuration not stated) | inactive
19 | O=C(CCS(=O)(=O)Cc1ccccc1)Nc1ncc([N+](=O)[O-])s1 | inactive
20 | O=S(=O)(c1ccc(OCC2CO2)cc1)c1ccc(OCC2CO2)cc1 (configuration not stated) | inactive
21 | Cc1ccccc1C(=O)NN1CC(C(=O)OCc2ccc(Cl)c(Cl)c2)CC1=O (configuration not stated) | inactive
22 | CCC(C)c1ccc(OCCn2ccnc2)cc1 (configuration not stated) | inactive
23 | Cc1ccc2nc(C)c3c(c2c1)COC3 | inactive
24 | Cc1[nH]n(-c2cccc(Cl)c2)c(=O)c1/C=N/n1c(C)nc2ccccc2c1=O | inactive
25 | CC(C)(C)NCC1(CO)SC(N)=NC1=O (configuration not stated) | inactive
26 | CCOC(=O)/C=C1\Nc2ccccc2OC1=O | inactive
27 | COc1cc(NC(=O)C/C(C)=N/NC(=O)c2cccs2)c(OC)cc1Cl | inactive
28 | O=C(Nc1nnc(-c2ccco2)o1)c1cccc2ccccc12 | inactive
29 | COc1ccc(/C=C/c2nc3ccccc3c(=O)o2)cc1 | inactive
30 | COC(=O)c1cc(-c2ccc(OC)cc2)on1 | inactive
31 | CC(=O)c1ccc(OC(=O)c2ccc(-n3nc(C)cc3C)cc2)cc1 | inactive
32 | Cn1nnc(NC(=O)COc2ccc(C3CCCCC3)cc2)n1 | inactive
